Source: PubChem BioAssay (Broad Institute)
Shown are actives, neighbours in structure and some others; about 6.8% of the full set was active somewhere.
T cruzi growth-1 = inhibitors of T. cruzi proliferation; T. cruzi beta-gal in NIH3T3, GalScreen luminescence, 90 h; inhibition, % at 8.34 µM; actives 5.9% (n = 77,000); AID 624255;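 active = mean inhibition above about 93%, with at least 55% of replicates each passing it, limit read from the data, passing the limit was not always enough; inconclusive = only one of those two conditions holds; inactive = neither condition holds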
C diff HTS = C. difficile growth inhibition; Clostridium difficile clinical isolate growth, OD600, 24 h; hits give low values; growth activity, negative = inhibition, % at 16 µg/mL (by protocol); actives 0.25% (n = 86,000); AID 1259249;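 active = mean growth activity at or below -80% and every replicate also at or below -80%; inconclusive = mean at or below -80% but some replicate above -80%; inactive = mean growth activity above -80%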;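 also: 0% = DMSO wells and -100% = levofloxacin 16 µg/mL wells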
Pf Dd2 inh = inhibitors of Plasmodium falciparum Dd2 growth | P. falciparum Dd2 growth, SYBR Green, 72 h; hits give low values | AID 1159554 | actives 2.3% (n = 94,000) | activity change, % at 10 µM; in the data active = activity change below about -80%; inconclusive = no clear call, values can overlap the other calls
T cruzi growth-2 = blocks T. cruzi growth in NIH3T3 host cells | shares compounds with T cruzi growth-1 | T. cruzi beta-gal in NIH3T3, GalScreen luminescence, 90 h | inhibition, % at 8.35 µM | actives 72% (n = 5,600);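 active = mean replicate inhibition above about 95% and at least 55% of replicates individually reaching it, limit read from the data; inconclusive = only one of the two criteria is met; inactive = neither criterion is met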
T cruzi growth-3 = inhibitors of T. cruzi proliferation; T. cruzi beta-gal in NIH3T3, GalScreen luminescence, 90 h; shares compounds with T cruzi growth-1; AID 651740; actives 21% (n = 5,600); inhibition, % at 2.09 µM;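 active = mean inhibition above about 95%, with at least 55% of replicates also reaching it, limit read from the data; inconclusive = meets just one of the two conditions; inactive = meets neither condition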;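 also: plate controls were neutral control median for no effect and positive control median for full effect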
NIH3T3 tox = kills mouse NIH/3T3 fibroblasts. cytotoxicity (signal decrease), % at 8.35 µM. NIH/3T3 viability, CellTiter-Glo ATP luminescence, 90 h. AID 651742. actives 14% (n = 5,600). shares compounds with T cruzi growth-1;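 active = mean signal decrease across replicates above about 35% based on untreated-well scatter, with enough replicates individually passing, limit read from the data; inconclusive = no rule stated though some were filed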;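 also: 0% = median of neutral control wells and 100% = median of positive control wells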
3T3 cytotox 2 = NIH/3T3 (mouse) viability loss. shares compounds with T cruzi growth-1. NIH/3T3 viability, CellTiter-Glo ATP luminescence, 90 h. inhibition, % at 24.9 µM. actives 56% (n = 5,600). AID 651744;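 active = mean loss of cell viability signal at or above a set limit, and enough replicates individually reaching it; inconclusive = meets only the mean limit or only the replicate share; inactive = meets neither condition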;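 also: 0% = median of neutral control wells and 100% = median of positive control wells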
The depositor's hits bear a star; ? = inconclusive; nt = not tested or not shown.

SMILES | T cruzi growth-1 | C diff HTS | Pf Dd2 inh | T cruzi growth-2 | T cruzi growth-3 | NIH3T3 tox | 3T3 cytotox 2
C[C@H](CO)N1C[C@H](C)[C@@H](CN(C)C(=O)NC2CCCCC2)OCCCC[C@H](C)Oc2ccc(NS(=O)(=O)c3cccs3)cc2C1=O | 42.6 | 14.5 | 11.2 | nt | nt | nt | nt
CO[C@@H](CN(C)S(=O)(=O)c1ccc(Cl)cc1)[C@@H](C)CN([C@H](C)CO)S(=O)(=O)c1cccc(Cl)c1 | ? | nt | -39.6 | 92.0 | 56.5 | 54.2* | 78.8*
Cc1cccc(-c2ccc([C@H]3[C@@H](CO)N4CCCCN(CCC(F)(F)F)C[C@@H]34)cc2)c1 | ? | 22.8 | -35.8 | 94.1 | 84.0 | 44.9* | 105.2*
C[C@@H]1CN([C@@H](C)CO)S(=O)(=O)c2ccc(/C=C/c3ccccc3)cc2O[C@H]1CN(C)C(=O)c1ccncc1 | 101.2* | 6.4 | -32.9 | 103.1* | 65.5 | 38.4* | 69.7*
Cc1noc(C)c1S(=O)(=O)N(C)C[C@@H]1OCCCC[C@@H](C)Oc2ccc(NC(=O)C3CCCCC3)cc2C(=O)N([C@H](C)CO)C[C@H]1C | 4.9 | 7.8 | -61.4 | nt | nt | nt | nt
OC[C@H]1[C@H](c2ccc(C#Cc3cccnc3)cc2)[C@@H]2CN(Cc3ccccc3F)CCCCN12 | 112.0* | 1.2 | -71.4 | 111.0* | 51.9 | 28.2 | 103.3*
C[C@@H]1CCCCO[C@@H](CN(C)S(=O)(=O)c2cccs2)[C@H](C)CN([C@H](C)CO)C(=O)c2cc(NC(=O)Nc3ccc(F)cc3)ccc2O1 | ? | 0.4 | -77.7 | 108.3* | 41.5 | -15.2 | 8.4
C[C@@H]1CN([C@@H](C)CO)C(=O)c2cc(NC(=O)c3ccncc3)ccc2O[C@@H]1CN(C)Cc1ccc(Cl)c(Cl)c1 | 22.9 | 30.1 | -1.6 | nt | nt | nt | nt
Cc1ccc(S(=O)(=O)N(C)C[C@@H]2Oc3c(NC(=O)CCCCCC(=O)Nc4ccccc4N)cccc3C(=O)N([C@H](C)CO)C[C@H]2C)cc1 | nt | 2.2 | -60.9 | nt | nt | nt | nt
C[C@@H]1CN([C@H](C)CO)S(=O)(=O)c2ccc(Br)cc2O[C@H]1CN(C)C(=O)c1cnccn1 | 31.4 | 0.2 | 19.0 | nt | nt | nt | nt
C/C=C/c1ccc(C2[C@@H]3CN(C(=O)Nc4ccccc4F)C[C@H]2N3)cc1 (stereo partly specified) | nt | 4.8 | -15.0 | nt | nt | nt | nt
C[C@@H]1CCCCO[C@@H](CN(C)S(=O)(=O)c2ccc(Cl)cc2)[C@@H](C)CN([C@@H](C)CO)C(=O)c2cc(NC(=O)Nc3ccc(F)cc3)ccc2O1 | 92.4 | -4.2 | -72.2 | nt | nt | nt | nt
O=C(C[C@H]1CC[C@H](NC(=O)Nc2ccc(C(F)(F)F)cc2)[C@@H](CO)O1)NCc1cc(F)cc(F)c1 | 103.3* | nt | -38.5 | 76.8 | -24.1 | -7.0 | 9.7
CO[C@@H]1CN(C)C(=O)c2cc(NC(=O)c3cnccn3)ccc2OC[C@H](C)N(CCc2ccccc2)C[C@@H]1C | nt | nt | -20.9 | nt | nt | nt | nt
OC[C@@H]1Nc2ccc(C#Cc3ccc(F)cc3)cc2[C@@H]2[C@H]1CCN2Cc1ccc2c(c1)OCO2 | 133.7* | 1.4 | -64.4 | 103.1* | 107.3* | 38.1* | 103.3*
C[C@H]1CN([C@@H](C)CO)S(=O)(=O)c2ccc(/C=C/c3ccccc3)cc2O[C@H]1CN(C)Cc1ccccc1 | 110.0* | 8.2 | -18.1 | 97.0* | 113.2* | -3.8 | 103.1*
CCCN(C)C[C@H]1OCCCC[C@@H](C)Oc2ccc(NS(C)(=O)=O)cc2C(=O)N([C@@H](C)CO)C[C@H]1C | 42.8 | -5.0 | -74.9 | nt | nt | nt | nt
COc1ccc(S(=O)(=O)Nc2ccc3c(c2)C(=O)N([C@@H](C)CO)C[C@H](C)[C@H](CN(C)S(=O)(=O)c2ccc(OC)cc2)OCCCC[C@H](C)O3)cc1 | 100.9* | -2.6 | -65.4 | 110.7* | 16.6 | -0.4 | -10.0
O=C(Nc1ccccc1F)N1CCCCN2[C@H](CO)[C@@H](c3ccc(-c4cccnc4)cc3)[C@@H]2C1 | 55.0 | -7.2 | 7.2 | nt | nt | nt | nt
COCc1cn(CC[C@@H]2CC[C@@H](NC(=O)c3ccncc3)[C@H](CO)O2)nn1 | 1.4 | nt | -2.1 | nt | nt | nt | nt
O=C(Nc1ccccc1)N1CCCCN2[C@H](C1)[C@@H](c1ccc(C#CC3CC3)cc1)[C@@H]2CO | 105.2* | 15.8 | 1.2 | 95.7* | 80.2 | 42.9* | 103.6*
OC[C@H]1[C@H](c2ccc(C#Cc3ccccc3F)cc2)[C@@H]2CN(Cc3cncnc3)CCCCN12 | 113.5* | -2.5 | -52.0 | 99.1* | 62.2 | ? | 105.5*
CN1c2ccc(-c3cccc(F)c3)cc2[C@H]2[C@H](CCN2C(=O)Cc2cccnc2)[C@@H]1CO | 54.4 | -3.5 | 5.7 | nt | nt | nt | nt
O=C(c1cccc(F)c1)N1CCCCN2[C@H](C1)[C@@H](c1ccc(-c3cncnc3)cc1)[C@@H]2CO | 22.2 | -13.2 | 19.9 | nt | nt | nt | nt
COc1cccc(C#Cc2ccc([C@H]3[C@@H](C#N)N(C(=O)c4ccccn4)[C@@H]3CO)cc2)c1 | 89.9 | -5.2 | -66.3 | nt | nt | nt | nt
SMILES | T cruzi growth-1 | C diff HTS | Pf Dd2 inh | T cruzi growth-2 | T cruzi growth-3 | NIH3T3 tox | 3T3 cytotox 2
COc1ccc(S(=O)(=O)Nc2ccc3c(c2)C(=O)N([C@H](C)CO)C[C@@H](C)[C@H](CN(C)Cc2ccc(Cl)c(Cl)c2)O3)cc1 | 119.6* | 8.3 | 0.6 | 102.2* | 21.9 | 9.2 | 104.2*
C[C@@H]1CCCCO[C@H](CN(C)S(=O)(=O)c2ccc(Cl)cc2)[C@H](C)CN([C@@H](C)CO)C(=O)c2cc(NC(=O)Nc3ccc4c(c3)OCO4)ccc2O1 | 99.6* | -2.8 | -85.1* | 104.9* | 113.4* | -3.0 | 11.1
CC(=O)N1CCCCN2[C@H](C1)[C@@H](c1ccc(C#Cc3ccccc3F)cc1)[C@@H]2CO | 111.8* | -12.3 | -21.2 | ? | 27.8 | 29.8 | 106.1*
CC(C)CC#Cc1cnc2c(c1)C(=O)N([C@@H](C)CO)C[C@@H](C)[C@@H](CN(C)Cc1ccccc1F)O2 | ? | 0.0 | -20.4 | 106.7* | 89.0 | ? | 31.5*
CCCNC(=O)[C@@H]1[C@@H](CO)[C@@H]2Cn3c(ccc(-c4ccccc4)c3=O)[C@H]1N2C(=O)CC | nt | -2.7 | 63.5 | nt | nt | nt | nt
COc1ccc(CN(C)C[C@H]2OCCCC[C@@H](C)Oc3ccc(NS(C)(=O)=O)cc3C(=O)N([C@H](C)CO)C[C@H]2C)cc1 | 67.4 | 1.9 | 25.2 | nt | nt | nt | nt
C[C@H](CO)N1C[C@H](C)[C@@H](CN(C)Cc2ccc(C(=O)O)cc2)Oc2ccc(NC(=O)Nc3cccc4ccccc34)cc2CC1=O | nt | -1.9 | -6.6 | nt | nt | nt | nt
C[C@@H]1CCCCO[C@@H](CN(C)Cc2ccc(C(F)(F)F)cc2)[C@@H](C)CN([C@H](C)CO)C(=O)c2cc(NC(=O)C3CCCCC3)ccc2O1 | 70.1 | 4.3 | 38.5 | nt | nt | nt | nt
